Laboratory results as given in the supplement of paper PMC9446081.
± gives the standard deviation of the averaged measurements.

What follows are compounds tested against MurC (UniProt C4ZRI6) (assay: relative enzymatic activity vs untreated control (fraction); higher = less inhibition). Settings: 100 µM; incubation time: 2 h at 37 C.
Description: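 In vitro enzymatic inhibition assays (ProFoldin kits) for 12 purified essential E. coli enzymes or complexes, each treated with 218 active antibacterial compounds at 100 µM for 2 h at 37°C. Read-outs were fluorescence or absorbance (phosphate detection, dye binding), converted to activity via standard curves and expressed relative to untreated DMSO controls.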

Sequence of MurC (C4ZRI6 whole entry, looked up): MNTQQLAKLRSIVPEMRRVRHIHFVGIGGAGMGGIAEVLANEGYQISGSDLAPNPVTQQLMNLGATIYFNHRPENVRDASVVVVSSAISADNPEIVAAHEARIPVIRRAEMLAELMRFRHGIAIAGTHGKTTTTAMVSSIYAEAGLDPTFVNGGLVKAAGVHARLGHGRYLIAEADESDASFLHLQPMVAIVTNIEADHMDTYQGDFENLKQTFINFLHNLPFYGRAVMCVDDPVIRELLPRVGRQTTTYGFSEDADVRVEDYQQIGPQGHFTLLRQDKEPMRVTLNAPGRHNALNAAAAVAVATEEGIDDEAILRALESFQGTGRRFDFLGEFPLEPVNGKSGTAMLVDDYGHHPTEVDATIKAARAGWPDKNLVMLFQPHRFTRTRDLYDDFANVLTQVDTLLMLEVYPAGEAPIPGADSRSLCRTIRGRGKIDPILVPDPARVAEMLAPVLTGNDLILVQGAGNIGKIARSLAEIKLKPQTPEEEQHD

| SMILES | relative enzymatic activity |
| --- | --- |
| CN[C@@H]1[C@H](O[C@H]2[C@H](O[C@@H]3[C@@H](O)[C@H](O)[C@@H](NC(=N)N)[C@H](O)[C@H]3NC(=N)N)O[C@@H](C)[C@]2(O)CO)O[C@@H](CO)[C@H](O)[C@H]1O.CN[C@@H]1[C@H](O[C@H]2[C@H](O[C@@H]3[C@@H](O)[C@H](O)[C@@H](NC(=N)N)[C@H](O)[C@H]3NC(=N)N)O[C@@H](C)[C@]2(O)CO)O[C@@H](CO)[C@H](O)[C@H]1O | 0.963 ± 0.063 |
| Cc1ccc(S(=O)(=O)O)cc1.NC1CCN(c2nc3c(cc2F)c(=O)c(C(=O)O)cn3-c2ccc(F)cc2F)C1.O (stereo not given) | 0.988 ± 0.17 |
| NC(=O)[C@@H]1CC[C@@H]2CN1C(=O)N2OS(=O)(=O)O | 1.04 ± 0.022 |
| CC[C@@H]1OC(=O)[C@H](C)[C@@H](O[C@H]2C[C@@](C)(OC)[C@@H](O)[C@H](C)O2)[C@H](C)[C@@H](O[C@@H]2O[C@H](C)C[C@H](N(C)C)[C@H]2O)[C@](C)(O)C[C@@H](C)/C(=N\OCOCCOC)[C@H](C)[C@@H](O)[C@]1(C)O | 0.962 ± 0.064 |
| N[C@@H](C(=O)N[C@@H]1C(=O)N2C(C(=O)O)=C(Cl)CC[C@H]12)c1ccccc1 | 0.967 ± 0.054 |
| NCC1OC(OC2C(N)CC(N)C(OC3OC(CO)C(O)C(N)C3O)C2O)C(N)CC1O (stereo not given) | 1.11 ± 0.046 |
| CCn1nc(C(=O)O)c(=O)c2cc3c(cc21)OCO3 | 1.01 ± 0.11 |
| COC(=O)N/N=C/c1c[n+]([O-])c2ccccc2[n+]1[O-] | 1 ± 0.079 |
| CCCCCCCCCCCCC[N+](C)(C)Cc1ccccc1 | 0.106 ± 0.027 |
| NCc1ccccc1CC(=O)NC1C(=O)N2C(C(=O)O)=C(CSc3nnnn3CC(=O)O)CSC12 (stereo not given) | 1.05 ± 0.17 |
| CC(C)(O/N=C(\C(=O)N[C@@H]1C(=O)N2C(C(=O)O)=C(C[n+]3ccccc3)CS[C@H]12)c1csc(N)n1)C(=O)O | 1.02 ± 0.022 |
| CN(C)C1C(O)=C(C(N)=O)C(=O)C2(O)C(O)=C3C(=O)c4c(O)ccc(Cl)c4C(O)C3CC12.Cl (stereo not given) | 1.021 ± 0.0019 |
| CC1(C)S[C@@H]2[C@H](NC(=O)[C@H](NC(=O)N3CCNC3=O)c3ccccc3)C(=O)N2[C@H]1C(=O)O | 0.907 ± 0.097 |
| CC(O)C1C(=O)N2C(C(=O)O)=C(SC3CNC(C(=O)N(C)C)C3)C(C)C12 (stereo not given) | 0.359 ± 0.25 |
| CC1CCc2cc(F)cc3c(=O)c(C(=O)O)cn1c23 (stereo not given) | 1.01 ± 0.053 |
| CC(NCCCc1cccc(C(F)(F)F)c1)c1cccc2ccccc12.Cl (stereo not given) | 0.985 ± 0.092 |
| Cn1sccc1=O | 0.969 ± 0.062 |
| NC[C@H]1O[C@H](O[C@H]2[C@H](O)[C@@H](O[C@H]3O[C@H](CO)[C@@H](O)[C@H](N)[C@H]3O)[C@H](N)C[C@@H]2N)[C@H](N)[C@@H](O)[C@@H]1O | 0.9682 ± 0.0015 |
| O=C1OC(=O)[C@H]2[C@@H]1[C@H]1CC[C@H]2O1 | 1.18 ± 0.093 |
| C=CC1=C(C(=O)O)N2C(=O)C(NC(=O)C(=NO)c3csc(N)n3)C2SC1 (stereo not given) | 0.997 ± 0.02 |

| SMILES | relative enzymatic activity |
| --- | --- |
| NCCC(O)C(=O)NC1CC(N)C(OC2OC(CN)C(O)C(O)C2O)C(O)C1OC1OC(CO)C(O)C(N)C1O.O (stereo not given) | 1.0305 ± 0.00019 |
| Cc1cc(C2CCCCC2)n(O)c(=O)c1.NCCO | 1.18 ± 0.057 |
| O=c1[nH]cc(F)c(=O)[nH]1 | 0.97 ± 0.074 |
| CCn1cc(C(=O)O)c(=O)c2cc(F)c(N3CCN(C)CC3)cc21.CS(=O)(=O)O | 1.02 ± 0.013 |
| CCOC(=O)CCC(=O)O[C@H]1[C@H](O[C@@H]2[C@@H](C)[C@H](O[C@H]3C[C@@](C)(OC)[C@@H](O)[C@H](C)O3)[C@@H](C)C(=O)O[C@H](CC)[C@@](C)(O)[C@H](O)[C@@H](C)C(=O)[C@H](C)C[C@@]2(C)O)O[C@H](C)C[C@@H]1N(C)C | 1.05 ± 0.026 |
| COC1=C(N)C(=O)c2nc(-c3nc(C(=O)O)c(C)c(-c4ccc(OC)c(OC)c4O)c3N)ccc2C1=O | 1.31 ± 0.37 |
| Nc1c2ccccc2nc2ccccc12 | 0.998 ± 0.044 |
| CCC1OC(=O)C(C)C(=O)C(C)C(OC2OC(C)CC(N(C)C)C2O)C(C)(OC)CC(C)C(=O)C(C)C2N(CCCCn3cnc(-c4cccnc4)c3)C(=O)OC12C (stereo not given) | 0.741 ± 0.33 |
| CON=C(C(=O)NC1C(=O)N2C(C(=O)O)=C(C[N+]3(C)CCCC3)CSC12)c1csc(N)n1.[Cl-] (stereo not given) | 0.984 ± 0.032 |
| C[C@H]1c2cccc(O)c2C(=O)C2=C(O)[C@]3(O)C(=O)[C@@H](C(N)=O)C(=O)[C@@H](N(C)C)[C@@H]3[C@@H](O)[C@@H]21 | 0.97 ± 0.064 |
| COc1ccc(Cc2cnc(N)nc2N)cc1OC | 1.1 ± 0.079 |
| CCCC[P+](CCCC)(CCCC)Cc1ccc(NC(=O)[C@@H](Cc2ccc3ccccc3c2)N=C(NC2CCCCC2)NC2CCCCC2)cc1 | 0.817 ± 0.36 |
| CCn1cc(C(=O)O)c(=O)c2cnc(N3CCNCC3)nc21 | 0.99 ± 0.052 |
| O=C(O)c1cn(C2CC2)c2cc(N3CCNCC3)c(F)cc2c1=O | 1.03 ± 0.014 |
| Cc1scc2c1N(C(=O)CN1CCN(C)CC1)c1ccccc1NC2=O.Cl | 0.945 ± 0.037 |
| CC(C)[C@@H](CC[C@@H](C)[C@H]1CC[C@H]2[C@@H]3[C@H](O)C[C@H]4C[C@@H](NCCCNCCCCN)CC[C@]4(C)[C@H]3CC[C@]12C)OS(=O)(=O)O | 0.882 ± 0.078 |
| CN[C@H]1CN(c2ccc3c(=O)c(C(=O)O)cn(-c4nccs4)c3n2)C[C@@H]1OC | 1.035 ± 0.0069 |
| N[C@@H]1CN(c2c(F)cc3c(=O)c(C(=O)O)cn([C@@H]4C[C@@H]4F)c3c2Cl)CC12CC2 | 0.971 ± 0.044 |
| O=C1NCCN1c1ncc([N+](=O)[O-])s1 | 1.008 ± 0.01 |
| CCN1CCN(C(=O)NC(C(=O)NC2C(=O)N3C(C(=O)O)=C(CSc4nnnn4C)CSC23)c2ccc(O)cc2)C(=O)C1=O (stereo not given) | 0.942 ± 0.1 |
